This passage reports outcome and AC50 results from PubChem BioAssay (EPA / NIEHS).

Test [1] has as its target Peroxisome proliferator-activated receptor gamma (Homo sapiens) (UniProt P37231). The test can be described thus: NVS_NR_hPPARg: NovaScreen (NVS) Nuclear Receptor Binding Assay for human Peroxisome Proliferator-activated Receptor gamma (PPARg) (AID 2283370). In short, it runs like this:
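Chemicals were tested first in duplicate at 25 uM, then in concentration series if active. Binding to cell-free PPARg protein was measured by fluorescence polarization after 2 h, with loss of signal scored against DMSO.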

Test [2] deals with human Dopamine Transporter (DAT), SLC6A3 (gene 6531) (UniProt Q01959). Kind of test: NVS_TR_hDAT: NovaScreen (NVS) Transporter Assay for human Dopamine Transporter (DAT) (AID 2283374).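 Also: activity means loss of bound radioligand signal relative to DMSO.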 In short, it runs like this: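 Duplicate single-point screening at 25 uM preceded concentration-series follow-up of actives. Binding was measured by competitive displacement of a radioligand from DAT protein, filter-counted by scintillation 1 h after dosing. Decrease relative to DMSO taken as activity.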

The target in test [3] is Retinoic acid receptor RXR-alpha (Homo sapiens) (UniProt P19793). Kind of test: OT_NURR1_NURR1RXRa_0480: Odyssey Thera (OT) 8-hour HEK293T Protein Complementation Assay for Nurr1/retinoid X receptor (RXR) (AID 2283385). In short, it runs like this:
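Read-out: fluorescence from protein-fragment complementation between Nurr1 and RXRα in human HEK293T cells, 8 h after dosing. DMSO served as negative control; increased signal counted as activity.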

For test [4] the target is unchanged. The test can be described thus: OT_NURR1_NURR1RXRa_1440: Odyssey Thera (OT) 24-hour HEK293T Protein Complementation Assay for Nurr1/retinoid X receptor (RXR) (AID 2283386). The method in brief: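 Fluorescence PCA read-out; HEK293T; 24 h post-dose; bait/prey fused to reporter fragments; gain-of-signal fit vs DMSO negative control.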
Test [5] has as its target Peroxisome proliferator-activated receptor gamma (Homo sapiens) (UniProt P37231). The test can be described thus: OT_PPARg_PPARgSRC1_0480: Odyssey Thera (OT) 8-hour Protein-Complementation Assay for Peroxisome Proliferator-activated Receptor Gamma / SRC-1 Co-activator (AID 2283387).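 Also: nuclear to cytoplasmic split Venus YFP fluorescence ratio reporting PPARg SRC-1 interaction.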 In short, it runs like this:
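Read-out: 488 nm N/C fluorescence ratio from complemented Venus YFP fragments, ≥350 cells per image, gain-of-signal fitted against DMSO baseline. Fusions of PPARg/SRC-1 with IFP1/IFP2 expressed transiently in HEK293T; compounds applied 8 h.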

Test [6] has the same target. The test can be described thus: OT_PPARg_PPARgSRC1_1440: Odyssey Thera (OT) 24-hour Protein-Complementation Assay for Peroxisome Proliferator-activated Receptor Gamma/ SRC-1 Co-activator (AID 2283388).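 Also: nuclear to cytoplasmic ratio of reconstituted Venus YFP fluorescence in fixed imaged cells.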 In short, it runs like this:
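Protein-fragment complementation between PPARg and coactivator SRC-1 was measured by fluorescence imaging in transiently transfected HEK293T cells after 24 h treatment. Signal was quantified as N/C ratio in the 488 nm channel, with DMSO as negative control.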

Test [7] in a line: CEETOX_H295R_11DCORT: CeeTox H295R High-throughput Steroidogenesis Assay for 11-Deoxycortisol (11DCORT) (AID 2283432; active = hit-call score of the fitted dose curve at least 0.9, where 1 is the maximum; inactive = score below 0.9;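 as to AC50: 11-deoxycortisol secreted into the medium measured by LC-MS/MS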). To be noted: actives raise or lower the signal. The method in brief: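 H295R cells; 10 uM forskolin prestim 48 h; compound in 0.1% DMSO 48 h; media extracted with MTBE; 11-deoxycortisol by LC-MS/MS, 7-point standard curve; gain/loss vs DMSO baseline; viability by MTT in same wells.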

Test [8] can be described thus: CEETOX_H295R_OHPREG: CeeTox H295R High-throughput Steroidogenesis Assay for OH-Pregnenolone (OHPREG) (AID 2283434; active = hit-call score of the fitted dose curve at least 0.9, where 1 is the maximum; inactive = score below 0.9). To be noted: actives raise or lower the signal. The method in brief: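 Secreted 17alpha-hydroxypregnenolone measured by HPLC-MS/MS after liquid-liquid extraction. Human adrenal H295R cells received 48 h forskolin (10 uM) stimulation before 48 h chemical exposure at 0.1% final DMSO; MTT viability in same wells; bidirectional fit against DMSO.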

Test [9] has as its target mouse Estrogen Receptor alpha (Era), Esr1 (gene 13982) (UniProt P19785). Kind of test: NVS_NR_mERa: NovaScreen (NVS) Nuclear Receptor Binding Assay for mouse Estrogen Receptor alpha (Era) (AID 2283378).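 Also: hit means loss of bound radioligand signal relative to DMSO.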 The method in brief: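 Extracted mouse Era incubated with tritiated or iodinated radioligand plus test chemical, 18 h. Bound fraction separated on filters, counted by scintillation. DMSO = negative control/baseline; duplicate single-point at 25 uM, then concentration-response follow-up.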

For test [10], the target named is Estrogen receptor beta (Homo sapiens) (UniProt Q92731). Kind of test: OT_ER_ERbERb_1440: Odyssey Thera (OT) 24-hour HEK293T Protein-Complementation Assay for Estrogen Receptor-beta/-beta Homodimer (AID 2283380).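 Also: fluorescence gain from ER beta LBD homodimer complementation read by laser scanning cytometry; scored as signal increase over DMSO baseline for both agonists and antagonists.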 In short, it runs like this: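 Fluorescence increase, nuclear for agonists or whole-cell for antagonists, relative to DMSO vehicle, quantified by laser scanning cytometer after fixation and Draq5 staining. Readout from 24 h treatment of HEK293T cells carrying complementation-paired ER beta LBD (aa 310-547).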

In test [11] the target is Estrogen receptor (Homo sapiens) (UniProt P03372). Kind of test: OT_ERa_GFPERaERE_0480: Odyssey Thera (OT) 8-hour HeLa Transcription Induction Assay for Estrogen Receptor (AID 2283381; active = hit-call score of the fitted dose curve at least 0.9, where 1 is the maximum; inactive = score below 0.9). The method in brief: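 GFP-ERE reporter, HeLa, 8 h exposure. Readout: fluorescence microscopy, high-content image analysis. Fit direction positive vs DMSO negative control.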
Test [12] shares this target. Kind of test: OT_ERa_GFPERaERE_0120: Odyssey Thera (OT) 2-hour HeLa Transcription Induction Assay for Estrogen Receptor (AID 2283382). In short, it runs like this: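 Fluorescence microscopy read-out: inducible fluorescent protein reporter in HeLa cells, imaged 2 h post-dose. Signal increase over DMSO negative control fitted as single primary endpoint via high content image analysis.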

The target of test [13] is Bile acid receptor (Homo sapiens) (UniProt Q96RI1). Kind of test: OT_FXR_FXRSRC1_0480: Odyssey Thera (OT) 8-hour HEK293T Protein-Complementation Assay for Farnesoid X receptor/SRC-1 Co-activator (AID 2283383). The method in brief: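 Fluorescence intensity read-out, 8 h post-dose, HEK293T protein-fragment complementation; FXR bait and SRC-1 prey each linked to reporter fragments. Activity scored as signal increase over DMSO negative control.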

The target is the same in test [14]. The test can be described thus: OT_FXR_FXRSRC1_1440: Odyssey Thera (OT) 24-hour HEK293T Protein-Complementation Assay for Farnesoid X receptor/SRC-1 Co-activator (AID 2283384). The method in brief: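 Fluorescence readout, 24 h post-dose, HEK293T; FXR and SRC-1 fused to complementary reporter fragments, association reconstitutes signal. Positive-direction fit vs DMSO baseline.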

Test [15] concerns the target Agonist Androgen Response Element (ARE), AR (gene 367) (UniProt P10275). Kind of test: OT_AR_ARELUC_AG_1440: Odyssey Thera (OT) 24-hour CHO-K1 Luciferase Assay for Agonist Androgen Response Element (ARE) (AID 2283379). The method in brief: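 Readout: luciferase bioluminescence from CHO-K1 ARE-luc cells, measured 24 h post-dosing; agonism = increased mean luminescence vs DMSO controls, fitted in positive direction.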

The nature of test [16]: CEETOX_H295R_OHPROG: CeeTox H295R High-throughput Steroidogenesis Assay for OH-Progesterone (OHPROG) (AID 2283435; active = hit-call score of the fitted dose curve at least 0.9, where 1 is the maximum; inactive = score below 0.9). To be noted: actives raise or lower the signal. In short, it runs like this:
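HPLC-MS/MS quantification of 17alpha-hydroxyprogesterone secreted by H295R cells after 48 h chemical exposure, following 48 h 10 uM forskolin prestimulation. Gain or loss of signal fitted relative to DMSO. Viability checked by MTT in the same wells.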

In test [17] the target is human Norepinephrine Transporter (NET), SLC6A2 (gene 6530) (UniProt P23975). The test can be described thus: NVS_TR_hNET: NovaScreen (NVS) Transporter Assay for human Norepinephrine Transporter (NET) (AID 2283377).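 Also: cell-free membrane protein extracted from CHO cells expressing human NET; displacement of radioligand from human NET seen as loss of scintillation signal.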 In short, it runs like this: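 Single-concentration duplicate screen at 25 uM, then concentration-response for actives; displacement of specific radioligand from human NET in CHO membrane extracts, filter-based scintillation detection at 1 h relative to DMSO.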

Test [18] addresses rat Serotonin Transporter (SERT), Slc6a4 (gene 25553) (UniProt P31652). The test can be described thus: NVS_TR_rSERT: NovaScreen (NVS) Transporter Assay for rat Serotonin Transporter (SERT) (AID 2283375). The method in brief: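 Filtration-based radiodetection quantified loss of specific radioligand binding in rat forebrain membranes after 1 hour of chemical exposure, relative to DMSO. Chemicals were first tested in duplicate at 25 uM.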

Molecules are shown by their SMILES. Inconclusive results are not listed. More than one record can exist for a structure, and the calls need not agree. The source made the active and inactive calls. The calls were made as follows, unless noted: active = hit-call score of the fitted dose curve at least 0.9, where 1 is the maximum; inconclusive = response in the unintended direction; inactive = score below 0.9.

Chain of Estrogen receptor (Homo sapiens) (P03372 whole entry, looked up): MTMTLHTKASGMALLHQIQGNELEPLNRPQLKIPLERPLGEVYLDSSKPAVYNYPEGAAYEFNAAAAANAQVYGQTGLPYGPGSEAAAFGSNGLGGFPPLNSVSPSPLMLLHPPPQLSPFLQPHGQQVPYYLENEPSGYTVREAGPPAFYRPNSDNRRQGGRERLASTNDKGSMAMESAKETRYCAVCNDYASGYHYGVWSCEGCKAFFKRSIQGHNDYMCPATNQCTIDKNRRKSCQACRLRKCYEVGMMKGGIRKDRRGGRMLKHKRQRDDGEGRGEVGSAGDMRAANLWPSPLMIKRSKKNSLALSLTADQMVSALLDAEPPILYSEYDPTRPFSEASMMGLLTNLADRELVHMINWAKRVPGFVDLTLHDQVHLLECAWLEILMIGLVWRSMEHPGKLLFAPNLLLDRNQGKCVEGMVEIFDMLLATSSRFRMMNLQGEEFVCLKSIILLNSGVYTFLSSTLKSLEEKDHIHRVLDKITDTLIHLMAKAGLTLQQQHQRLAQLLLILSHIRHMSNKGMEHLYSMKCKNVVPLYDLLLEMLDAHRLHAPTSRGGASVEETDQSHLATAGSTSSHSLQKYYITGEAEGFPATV
Chain of Peroxisome proliferator-activated receptor gamma (Homo sapiens) (P37231 whole entry, looked up, the tested form may be a part): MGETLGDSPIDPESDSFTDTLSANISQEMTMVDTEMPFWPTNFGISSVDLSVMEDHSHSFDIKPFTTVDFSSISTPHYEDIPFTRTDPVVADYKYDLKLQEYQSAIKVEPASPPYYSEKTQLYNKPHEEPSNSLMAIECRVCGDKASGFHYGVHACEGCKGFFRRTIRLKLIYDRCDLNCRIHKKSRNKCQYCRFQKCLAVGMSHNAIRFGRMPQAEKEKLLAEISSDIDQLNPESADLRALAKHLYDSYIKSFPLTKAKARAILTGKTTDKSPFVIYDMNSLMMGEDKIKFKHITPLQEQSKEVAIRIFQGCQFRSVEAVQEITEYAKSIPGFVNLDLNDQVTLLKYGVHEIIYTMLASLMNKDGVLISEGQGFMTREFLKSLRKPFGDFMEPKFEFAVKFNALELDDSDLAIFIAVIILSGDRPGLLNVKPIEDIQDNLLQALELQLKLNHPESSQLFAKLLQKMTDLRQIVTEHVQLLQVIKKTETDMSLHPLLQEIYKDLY
Chain of Bile acid receptor (Homo sapiens) (Q96RI1 whole entry, looked up, the tested form may be a part): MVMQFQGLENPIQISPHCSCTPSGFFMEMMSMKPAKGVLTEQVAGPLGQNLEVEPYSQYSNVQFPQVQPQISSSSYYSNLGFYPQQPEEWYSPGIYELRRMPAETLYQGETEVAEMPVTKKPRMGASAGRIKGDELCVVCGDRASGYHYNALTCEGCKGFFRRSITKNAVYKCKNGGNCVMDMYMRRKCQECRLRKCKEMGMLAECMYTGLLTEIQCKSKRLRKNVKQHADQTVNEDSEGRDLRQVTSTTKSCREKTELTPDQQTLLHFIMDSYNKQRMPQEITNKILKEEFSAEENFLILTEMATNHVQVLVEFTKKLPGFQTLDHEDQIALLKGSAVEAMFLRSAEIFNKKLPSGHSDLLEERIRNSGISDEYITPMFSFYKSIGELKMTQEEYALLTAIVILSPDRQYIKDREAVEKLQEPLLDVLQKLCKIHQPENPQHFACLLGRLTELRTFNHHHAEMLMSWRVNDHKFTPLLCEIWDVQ
Chain of Estrogen receptor beta (Homo sapiens) (Q92731 whole entry, looked up, the tested form may be a part): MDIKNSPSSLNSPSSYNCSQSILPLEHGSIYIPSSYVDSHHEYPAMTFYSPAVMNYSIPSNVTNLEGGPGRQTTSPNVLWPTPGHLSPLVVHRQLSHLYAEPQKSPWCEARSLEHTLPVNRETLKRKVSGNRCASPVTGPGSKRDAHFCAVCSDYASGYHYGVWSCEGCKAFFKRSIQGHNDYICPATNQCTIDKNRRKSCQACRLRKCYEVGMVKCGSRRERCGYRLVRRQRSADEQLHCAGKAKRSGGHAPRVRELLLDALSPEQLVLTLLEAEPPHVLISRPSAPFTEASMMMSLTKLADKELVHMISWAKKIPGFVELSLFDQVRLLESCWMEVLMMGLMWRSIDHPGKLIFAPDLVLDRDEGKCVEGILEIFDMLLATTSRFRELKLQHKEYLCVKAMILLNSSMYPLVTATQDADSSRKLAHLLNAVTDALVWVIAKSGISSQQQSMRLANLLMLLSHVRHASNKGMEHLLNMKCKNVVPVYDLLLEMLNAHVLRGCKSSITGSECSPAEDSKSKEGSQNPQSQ
Chain of human Dopamine Transporter (DAT), SLC6A3 (gene 6531) (Q01959 whole entry, looked up): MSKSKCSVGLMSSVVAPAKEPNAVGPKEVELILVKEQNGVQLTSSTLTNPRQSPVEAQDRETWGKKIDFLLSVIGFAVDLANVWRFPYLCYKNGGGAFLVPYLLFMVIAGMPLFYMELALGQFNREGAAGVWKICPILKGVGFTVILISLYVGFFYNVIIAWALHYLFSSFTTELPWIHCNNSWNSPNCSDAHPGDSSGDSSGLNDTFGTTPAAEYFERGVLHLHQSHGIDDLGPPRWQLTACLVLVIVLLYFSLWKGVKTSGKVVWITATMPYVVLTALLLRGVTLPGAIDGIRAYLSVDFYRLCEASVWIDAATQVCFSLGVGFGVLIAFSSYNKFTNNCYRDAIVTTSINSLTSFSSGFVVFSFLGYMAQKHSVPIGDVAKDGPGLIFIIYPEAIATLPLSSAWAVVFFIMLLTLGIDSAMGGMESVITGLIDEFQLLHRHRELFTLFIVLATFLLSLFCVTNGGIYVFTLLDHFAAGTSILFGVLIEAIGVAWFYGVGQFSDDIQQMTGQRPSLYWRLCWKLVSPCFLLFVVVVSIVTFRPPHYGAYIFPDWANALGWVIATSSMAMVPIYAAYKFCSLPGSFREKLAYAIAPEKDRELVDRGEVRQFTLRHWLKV
Chain of Retinoic acid receptor RXR-alpha (Homo sapiens) (P19793 whole entry, looked up, the tested form may be a part): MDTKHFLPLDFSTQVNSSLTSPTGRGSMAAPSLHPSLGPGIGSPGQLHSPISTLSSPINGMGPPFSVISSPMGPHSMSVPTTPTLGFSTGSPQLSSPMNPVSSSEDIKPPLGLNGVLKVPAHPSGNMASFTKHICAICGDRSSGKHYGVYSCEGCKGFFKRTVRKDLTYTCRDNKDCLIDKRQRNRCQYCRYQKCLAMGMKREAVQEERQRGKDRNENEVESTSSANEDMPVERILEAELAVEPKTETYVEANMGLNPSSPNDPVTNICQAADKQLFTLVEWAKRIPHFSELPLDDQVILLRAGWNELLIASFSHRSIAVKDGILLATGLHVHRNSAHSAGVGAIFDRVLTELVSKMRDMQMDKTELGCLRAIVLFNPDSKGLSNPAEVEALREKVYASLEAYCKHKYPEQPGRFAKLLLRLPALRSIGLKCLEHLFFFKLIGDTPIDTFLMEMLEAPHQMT
Chain of rat Serotonin Transporter (SERT), Slc6a4 (gene 25553) (P31652 whole entry, looked up): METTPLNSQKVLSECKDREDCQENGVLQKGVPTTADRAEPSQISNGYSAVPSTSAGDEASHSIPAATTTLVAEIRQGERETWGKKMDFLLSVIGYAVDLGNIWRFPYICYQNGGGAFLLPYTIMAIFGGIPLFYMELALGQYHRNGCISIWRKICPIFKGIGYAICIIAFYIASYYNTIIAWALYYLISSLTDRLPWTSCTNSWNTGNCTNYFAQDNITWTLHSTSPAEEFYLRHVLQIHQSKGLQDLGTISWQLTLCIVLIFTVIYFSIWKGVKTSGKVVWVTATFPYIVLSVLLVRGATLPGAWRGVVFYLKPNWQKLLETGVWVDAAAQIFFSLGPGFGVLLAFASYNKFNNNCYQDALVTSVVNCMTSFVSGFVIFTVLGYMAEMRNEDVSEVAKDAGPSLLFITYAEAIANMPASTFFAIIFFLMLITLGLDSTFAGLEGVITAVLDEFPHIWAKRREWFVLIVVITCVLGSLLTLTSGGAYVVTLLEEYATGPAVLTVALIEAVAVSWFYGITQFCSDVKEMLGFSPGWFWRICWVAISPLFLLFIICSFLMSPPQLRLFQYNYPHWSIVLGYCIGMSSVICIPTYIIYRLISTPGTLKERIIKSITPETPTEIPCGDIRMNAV
Chain of mouse Estrogen Receptor alpha (Era), Esr1 (gene 13982) (P19785 whole entry, looked up): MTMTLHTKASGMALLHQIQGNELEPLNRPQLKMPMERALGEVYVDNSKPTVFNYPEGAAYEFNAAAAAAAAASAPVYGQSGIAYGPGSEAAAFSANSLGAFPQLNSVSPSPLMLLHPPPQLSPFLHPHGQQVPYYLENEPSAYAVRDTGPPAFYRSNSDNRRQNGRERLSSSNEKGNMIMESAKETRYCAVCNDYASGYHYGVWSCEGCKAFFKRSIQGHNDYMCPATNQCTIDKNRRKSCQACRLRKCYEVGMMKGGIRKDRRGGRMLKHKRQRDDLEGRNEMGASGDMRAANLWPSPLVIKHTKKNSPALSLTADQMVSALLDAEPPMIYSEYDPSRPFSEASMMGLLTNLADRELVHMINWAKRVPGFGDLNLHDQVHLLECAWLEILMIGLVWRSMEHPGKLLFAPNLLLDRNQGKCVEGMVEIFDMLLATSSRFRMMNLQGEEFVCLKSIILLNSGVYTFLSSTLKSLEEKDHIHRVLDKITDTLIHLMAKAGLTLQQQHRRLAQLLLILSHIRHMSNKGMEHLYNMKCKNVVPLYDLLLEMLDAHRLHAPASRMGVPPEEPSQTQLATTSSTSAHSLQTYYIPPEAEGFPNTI

The AC50 is the midpoint of the concentration-response curve, whichever way the signal moves. For `C[C@]12CC[C@@H]3c4ccc(O)cc4CC[C@H]3[C@@H]1CC[C@H]2O`, the compound was classed as inactive in test [1], in [3], in [4], in [5] and in [6]. In addition, the AC50 in test [2] is 0.252 µM (active); in test [7], 3.52 µM (active); in test [8], 1.22 µM (active).
For `CCCOC(=O)c1cc(O)c(O)c(O)c1`, the call in test [1], in test [9], in test [11], in test [12], in [13] and in test [14] was inactive. Also, the compound was called inactive in test [3], in [4], in test [5] and in [6]. For the same compound, the AC50 in test [2] is 10.8 µM (active); in [10], 12.7 µM (active).
As for `O=C(O)Cn1c(=O)n(Cc2ccc(Br)cc2F)c(=O)c2ccc(Cl)cc21`, the results for the concentration at half-maximal activity (AC50) in [1] and in [6] were 42.4 µM (active) and 49.7 µM (active), respectively. The outcome in [15], in test [10], in test [11], in [12], in test [13] and in test [14] was inactive. In addition, the compound was classed as inactive in test [3], in [4], in [5], in test [6], in [7] and in [8]. For the same compound, the compound was classed as inactive in test [16].
In the case of `CCN(CC)C(=O)c1cc(S(=O)(=O)Cc2ccccc2)c(N2CCC(c3ccccc3)CC2)cc1N(CC)CCN(C)C`, the AC50 in [2] was 5.63 µM (active); in test [17], 10.4 µM (active); in test [9] it was 2.54 µM (active); in test [12] it was 19 µM (active); in [13], 4.46 µM (active); in test [14], 4.38 µM (active). Also, the AC50 in test [3] and in test [4] was 4.48 µM (active) each time. In addition, the compound was classed as inactive in test [10], in [11], in test [5] and in [6].
On to `CC1=CC(=O)/C(=C(/C)O)C(=O)O1`, for which the call in test [1], in test [10], in test [11], in test [12], in test [13] and in test [14] was inactive. Besides, the call in test [3], in test [4], in test [5] and in test [6] was inactive.
`CC[C@H](NC(=O)c1cc(F)ccc1NS(=O)(=O)c1cccc2cccnc12)c1ccccc1`: the compound was classed as inactive in [1], in test [10], in [11], in test [12], in test [14] and in test [3]. Moreover, the outcome in test [4], in test [5] and in [6] was inactive. The AC50 in [13] is 31.9 µM (active).
Regarding `Cc1c2ccccc2c(C)c2c1ccc1ccccc12`, the compound was classed as inactive in [1], in test [10], in test [11], in test [12], in test [14] and in test [3]. For the same compound, the compound was called inactive in test [5], in test [6], in [7], in [8] and in test [16]. Besides, the AC50 in [13] was 14.3 µM (active).
Consider `COc1cccc([C@H](O)C2CCN(CCc3ccc(F)cc3)CC2)c1OC`, for which, in [18], the AC50 was 8.09 µM (active).
For the compound `C[C@]12CC[C@@H]3c4ccc(O)cc4CC[C@H]3[C@@H]1CCC2=O`, the AC50 in test [18] is 4.96 µM (active).
